# PubChem BioAssay AID1454 (National Center for Advancing Translational Sciences (NCATS), 2008)
# Among all 130,000 compounds or so, about 550 (0.42%) were called active. Roughly 4% stayed inconclusive and do not appear here. For the sample, actives were picked, then their nearest neighbours and some compounds at random. A number with no mark means an inactive call. The call rests on the fitted dose curve; in most records, active means well fitted inhibition curve with a large enough effect; inconclusive means small, poorly fitted or top-dose-only effect, or effect the other way; inactive means flat fitted curve, though single readings scatter.
# Test: qHTS Assay for Inhibitors of the ERK Signaling Pathway using a Homogeneous Screening Assay; Stimulation with EGF; further: nearly all actives have a fitted effect of over 55% in size;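 on activity change, negative = inhibition: plate controls were stimulated vehicle wells for no effect and unstimulated vehicle basal for full effect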
# Settings: HEK293-V1b, EGF-stimulated phospho-ERK AlphaScreen; series mostly up to 11.5 µM; activity change, negative = inhibition: at the top concentration
# From the text: NIH Chemical Genomics Center [NCGC]
# NIH Molecular Libraries Screening Centers Network [MLSCN]
# Assay Submitter (PI): Dr. Wei Zheng, NCGC/NIH
# The Ras/extracellular-signal-regulated kinase (ERK) mitogen activated protein (MAP) kinase signaling pathway (ERK1/2 cascade) plays a key role in transmitting signals from the cell surface to the nucleus (Nishida and Gotoh 1993; Chang and Karin, 2001). The cascade is initiated by the small G-protein Ras, which recruits Raf from the cytosol, where activation occurs. Alternatively, this pathway can be activated by elevating intracellular cAMP, or by activation of a receptor tyrosine kinase as epidermal growth factor receptor.
# Activation of the ERK pathway is essential in increased cell division and cell survival. Sustained and constitutive activation of the ERK pathway, however, has been linked to uncontrolled cell proliferation, increased cell survival, and tumor progression. Thus, the ERK has been as an attractive target for cancer chemotherapy in the past few years (Sebolt-Leopold and Herrera, 2004). Given its physiological and pathological importance, assessment of ERK phosphorylation has been broadly performed in both basic research and drug discovery. Most assays for the measurement of ERK phosphorylation use the antibody-based detection methods, such as western blot and ELISA. These assays require multiple reagent additions with cell wash steps and are not suitable for high throughout screening.
# The current cell-based ERK phosphorylation assay was performed using AlphaScreen platform. AlphaScreen is a two bead-based proximity-dependent chemical energy transfer luminescent assay platform. The assay reagents (ERK SureFire(TM) kit) were supplied from TGR BioSciences (Australia). In the presence of specific antibodies, phosphorylated ERK will bring "donor" and "acceptor" beads to a proximity range (<200 nm), and subsequently lead a chemical luminescent reaction upon exciting donor beads with 680 nm laser. To exclude the assay-related false positives, we used a biotinylated rabbit IgG to perform counter-screen. The biotinylated antibody mimics the phosphorylated ERK1/2 for bringing streptavidin coated beads and protein-A coated beads to a proximity range for the AlphaScreen detection.
# NCGC Assay Protocol Summary:
# HEK293 cells stably expressing type-1 vasopressin receptor (V1b) were maintained in DMEM medium (Invitrogen, Carlsbad, CA) at 37C under a humidified atmosphere containing 5% CO2 and 95% air. The medium contained 10% FBS, 2 mM L-glutamine, non-essential amino acid, pyruvate and 50 U/ml penicillin and 50 ug/ml streptomycin (Invitrogen). The aliquots of frozen cells were stored at -135C and used for the compound screening. All compounds were screened as titrations from 0.6 nM to 46 uM final concentration. Epidermal growth factor (EGF) was used to stimulate the ERK phosphorylation pathway. The ERK phosphorylation in cells was determined using an AlphaScreen assay kit provided by […]. Data were normalized to the controls for basal activity (DMSO only) and 100% activation (25 nM EGF). AC50 values were determined from concentration-response data modeled with the standard Hill equation.
# (1) Seed 4 ul/well of resuspended frozen HEK293 cells containing 2000 cells in white 1536-well plates for overnight with 1% FBS at 37C under a humidified atmosphere containing 5% CO2 and 95% air.
# (2) Add 23 nL compounds in DMSO solution. The final titration was 0.6 nM to 46 uM.
# (3) Incubate at 37C for 30 min.
# (4) Dispense 0.5uL EGF (25 nM in final)
# (5) Incubate at 37C for 5 min.
# (6) Dispense 0.5uL of 1:2 diluted 5x lysis buffer.
# (7) Incubate at 37C for 10 min.
# (8) Dispense 1.5uL of mixture of activation buffer and reaction buffer with AlphaScreen beads (streptavidin donor beads and protein-A acceptor beads, 10 ng/well for each).
# (9) Incubate at room temperature for 5 hr.
# (10) Detect the assay plate in an EnVision plate reader (PerkinElmer) using the AlphaScreen detection mode.
# […]
# Potency means the concentration at half of the fitted maximal effect.
SMILES,"activity change, negative = inhibition",Potency
Cc1cc(=O)[nH]c(S)c1C#N,-5.86% [at 57.5 µM],–
O=C(CN1CCCCC1)Nc1ccccc1Cl,-9.35%,–
CC(C)(C)c1cc(P(=O)(c2ccccc2)c2ccccc2)ccc1O,8.91% [at 57.5 µM],–
O=C(/C=C/c1ccc(Cl)c([N+](=O)[O-])c1)c1ccc(O)cc1,2.12% [at 57.5 µM],–
NS(=O)(=O)c1ccc(NC(=O)COC(=O)c2ccco2)cc1,10.8%,–
CC(=O)Nc1ccc(-c2csc(NC(=O)Nc3ccccc3)n2)cc1,–,25.1 µM (active)
O=C(N/N=C1\CCSC1)c1cc(Cl)ccc1O,1.16%,–
O=C(COc1ccc(Cl)cc1[N+](=O)[O-])N1CCCCC1,-19.8%,–
COCCNc1nc2nonc2nc1N1CCCC1c1nccs1 (stereo unspecified),-14.3%,–
O=C(CC(=O)N/N=C\c1ccc(F)cc1)NCCc1ccccc1,-8.99%,–
CN(Cc1cc2cc(F)ccc2[nH]1)Cc1nc(-c2cnccn2)no1,-6.42%,–
COc1ccc(CCNC(=O)C(=O)NCC2CCNCC2)cc1OC,-2.48% [at 57.5 µM],–
O=C(O)c1cccnc1Sc1ncnc2sc3c(c12)CCC3,-13.3% [at 57.5 µM],–
COc1ccc(N2CCC(CNC(=S)Nc3c(C)cccc3C)C2)cc1 (stereo unspecified),–,12.6 µM (active)
COc1cc2nc(Cl)nc(NCCO)c2cc1OC,1.73% [at 57.5 µM],–
COc1cccc(CNC(=O)CCC2CCCN(C(=O)c3ccoc3C)C2)c1 (stereo unspecified),-3.88%,–
O=C1CC2(CC(c3ccc(Cl)cc3)=NO2)C(=O)N1c1ccccc1 (stereo unspecified),-1.21% [at 57.5 µM],–
O=C(Cc1ccc(F)cc1)N1CCN=C1SCc1cccc([N+](=O)[O-])c1,-1.53%,–
O=C(Cn1cnc2ccccc2c1=O)Nc1cccc(S(=O)(=O)N2CCCCC2)c1,14.9% [at 57.5 µM],–

SMILES,"activity change, negative = inhibition",Potency
CC1CCc2c(nc3ncnn3c2Nc2ccc(OC(F)(F)F)cc2)C1 (stereo unspecified),-15.3%,–
COc1ccc(CN(C)C(=S)Nc2ccc(Cl)cc2Cl)cc1,-4.17%,–
CC(=O)c1cccc(NC(=O)[C@@H](NC(N)=O)C(C)C)c1,-0.0389%,–
CN(C)/C=C(/C(=O)c1ccc(F)cc1)S(=O)(=O)c1ccc(F)cc1,-14.3%,–
O=C(NN1C(=O)C2C(C1=O)C1C=CC2C12CC2)c1ccccc1Cl (stereo unspecified),9.91% [at 57.5 µM],–
COc1ccc2nc(Nc3nc(-c4cc5ccccc5oc4=O)cs3)sc2c1,2.77%,–
CCNC(=O)COc1cc(C)c(Br)c(C)c1,-13.4%,–
COc1cc(OC)cc(-c2nnc(SCC(=O)Nc3ccc(C(=O)O)cc3)s2)c1,-1.87%,–
O=C(/C=C/c1ccc2c(c1)OCO2)NCc1cn2cc(Cl)ccc2n1,-5.35%,–
O=S(=O)(c1cccc(-c2nnc3n2CCCCC3)c1)N1CCOCC1,4.68% [at 57.5 µM],–
Cc1nc(S(=O)(=O)c2ccc(Br)cc2)nc2c1CCC2,4.23%,–
Cc1ccc(CN(Cc2cccnc2)C(=S)Nc2cc(Cl)ccc2C)cc1,4.9%,–
COCC1CCCN(Cc2nc(-c3ccc4c(c3)OCO4)no2)C1 (stereo unspecified),2.16%,–
Cc1ccc(OCC(=O)Nc2nnc(-c3ccco3)s2)cc1,3.26% [at 57.5 µM],–
O=C1CN(C(=O)CN2C(=O)NC3(CCCCC3)C2=O)c2ccccc2N1,0.303%,–
Cc1ccc(N/C=C/C(=O)c2ccccc2)cc1C,2.85%,–
OCCC1CN(Cc2ccc3nsnc3c2)CCN1C1CCCCC1 (stereo unspecified),-6.33% [at 57.5 µM],–
O=c1oc2ccccc2cc1-c1csc(Nc2ccc(O)cc2)n1,–,39.8 µM (active)
CSc1ccc(/C=N\NC(=O)CC(=O)NC(C)C)cc1,-17.2%,–

SMILES,"activity change, negative = inhibition",Potency
CCNC(=O)CC1C(=O)N(c2ccc(F)cc2)C(=O)N1Cc1cccs1 (stereo unspecified),-4.27%,–
COc1ccc(C/C(N)=N/OC(=O)c2ccco2)cc1OC,-1.35%,–
CCN(CC)CCn1cnc2c1c(=O)n(CCOC(=O)c1cc(OC)c(OC)c(OC)c1)c(=O)n2C,10.5% [at 57.5 µM],–
COc1ccc(OCC(O)CNCCNc2nccc(C(F)(F)F)n2)cc1 (stereo unspecified),2.31% [at 57.5 µM],–
CN1CCN(/N=C2/C(=O)Nc3ccc([N+](=O)[O-])cc32)CC1,-4.33%,–
C/C(=N/NC(=O)CC(=O)N/N=C(\C)c1ccc([N+](=O)[O-])cc1)c1ccc([N+](=O)[O-])cc1,10.6% [at 57.5 µM],–
O=C(NCc1csc(-c2cccs2)n1)C1CC1,3.28% [at 57.5 µM],–
O=C(NC1(C(F)(F)F)NC(=O)N(C2CCCCC2)C1=O)c1ccco1 (stereo unspecified),-9.23%,–
O=C(O)c1ccc(/C=N/Nc2nc(N3CCCCC3)nc(N3CCCCC3)n2)cc1,-5.89% [at 57.5 µM],–
Cc1c(C(=O)O)nnn1-c1nonc1N,-6.38%,–
CN(CCOc1ccccc1)Cc1nc2cc(Cl)ccc2c(=O)[nH]1,3.35%,–
N#C/C(=C\C1=C(N2CCOCC2)C(=C\c2ccccc2)/CC1)C(=O)Nc1ccccc1F,–,7.08 µM (active)
O=C(NC(=S)NC1CCSC1=O)c1ccccc1F (stereo unspecified),–,20 µM (active)
CC(C)NC(=O)NC(=O)CSc1nnc(-c2ccccc2F)n1N,3.58%,–
COc1ccc(/C=C/C(=O)Nc2ccc(C)cc2)cc1S(=O)(=O)N1CCOCC1,-5.96% [at 57.5 µM],–
CCOc1ccccc1N1CN(Cc2ccccc2)CNC1=S,1.39% [at 57.5 µM],–
Cc1cc(C)nc(NC(=O)/C=C/c2ccc(Cl)cc2)n1,-5.42% [at 57.5 µM],–
O=C(CSc1nnnn1-c1ccc(O)cc1)c1ccc(F)cc1,-7.72% [at 57.5 µM],–
